# Measured values taken from PubChem BioAssay (Tox21).
# Inconclusive results are not listed. Where a call stands in place of a potency, no number is given. Unmarked numbers belong to inactive results. The source made the active and inactive calls. Calls follow the shape of the full dose curve.
# Assay: p53 small molecule agonists, cell-based qHTS assay with rat liver microsomes (AID 1963578)
# Conditions: HCT-116 p53RE-bla, beta-lactamase ratio, 16 h; series mostly up to 66 µM; activation: at the top concentration
# Text: U.S. Tox21 Program National Center for Advancing Translational Sciences [NCATS] Division of Preclinical Innovation [DPI] U.S. Environmental Protection Agency [EPA] National Institutes of Environmental Health Sciences [NIEHS] National Toxicology Program [NTP] U.S. Food and Drug Administration [FDA] Tox21 Assay Overview: p53, a tumor suppressor protein, is activated following cellular insult, including DNA damage and other cellular stresses. The activation of p53 regulates cell fate by inducing DNA repair, cell cycle arrest, apoptosis, or cellular senescence. The activation of p53, therefore, is a good indicator of DNA damage and other cellular stresses. […] The activation of the reporter gene under culture conditions can be detected by fluorescence intensity. This cell line was used to screen the Tox21 10K compound library in the condition of presence of rat liver microsomes and to identify agonists that activate the p53 signaling pathway after in vitro metabolic activation (Ooka et al., Archive of Toxicology 96:1975-1987, 2022).
# Tox21 Assay Protocol Summary: The p53RE-bla cells were dispensed at 4,000cells/3ul/well in 1536-well black-clear bottom plates. After the assay plates were incubated at 37 C, 5% CO2 incubator for 5 hours, 23 nL of compounds dissolved in DMSO, positive controls or DMSO only was transferred to the assay plate. Following compound addition, 3 uL of rat liver microsomes (Molecular Toxicology, Boone, NC) at final concentration of 0.5 mg/mL and 1uL of Beta-Nicotinamide adenine dinucleotide 2-phosphate (NADPH) at final concentration of 0.5 mg/mL were transferred to the assay plate. The plates were incubated at 37 C for 16 hours. 1 uL of LiveBLAzer detection mixture was added to each well and the plates were incubated at room temperature in the dark for 2 h.
SMILES,activation,Potency
CCCSC(=O)Cl,0.619%,
ClCC1CO1 (stereo not given),0.183%,
Cc1cc(Cl)ccc1O,,inactive
C=CCOC(N)=O,0.547%,
CC(Cl)CCl (stereo not given),-0.482%,
Cn1c(N)nc2c3cccnc3ccc21,0.948%,
CC[n+]1c(-c2ccccc2)c2cc(N)ccc2c2ccc(N)cc21,,inactive
CN(C)C(=S)SSC(=S)N(C)C,,inactive
CC(C)Nc1nc(Cl)nc(NC(C)C)n1,,inactive
O=C(Cl)c1ccccc1,-2.25%,
CC12CC1(C)C(=O)N(c1cc(Cl)cc(Cl)c1)C2=O (stereo not given),,inactive
O=S(=O)(c1ccc(O)cc1)c1ccc(O)cc1,,inactive
Nc1nc(N)nc(NC2CC2)n1,,inactive
NCc1cccnc1,,inactive
CCOC(=S)S,,inactive
CCOC(=O)C(C)OC(=O)c1cc(Oc2ccc(C(F)(F)F)cc2Cl)ccc1[N+](=O)[O-] (stereo not given),0.674%,
CCBr,2.36%,
Brc1ccc(Oc2ccccc2)cc1,,inactive
O=S(=O)(Cl)Cl,-1.32%,
c1ccc(OP(Oc2ccccc2)Oc2ccccc2)cc1,,inactive

SMILES,activation,Potency
O=NN1CCOCC1,,inactive
C=CC(=O)OCC(CC)CCCC (stereo not given),,inactive
CCN(N=O)C(N)=O,,inactive
C[C@]12CC[C@H]3[C@@H](CCC4=CC(=O)CC[C@@H]43)[C@@H]1CC[C@@H]2O,,inactive
COC(C)(C)CCCC(C)C/C=C/C(C)=C/C(=O)OC(C)C (stereo not given),,inactive
CCN(Cc1ccc(Cl)nc1)/C(=C/[N+](=O)[O-])NC,-1.22% [at 30.3 µM],
O=S(=O)(O)C(F)(F)C(F)(F)C(F)(F)C(F)(F)C(F)(F)C(F)(F)F,-2.78%,
Nc1ccccc1C(=O)OCC(O)CO (stereo not given),-2.76% [at 30.3 µM],
BrCCc1ccccc1,1.33%,
CNC(=O)N(C)c1nnc(C(C)(C)C)s1,,inactive
C=CCCC#N,0.314%,
CCOP(=O)(CN(CCO)CCO)OCC,4.52%,
COC(=O)C(Br)CBr (stereo not given),0.705%,
Cc1ccc(N=CN(C)C=Nc2ccc(C)cc2C)c(C)c1,,inactive
CC1(C)CC(=O)CC(C)(C)N1[O],3.95%,
C=CC=O,-0.618%,
NCCOS(=O)(=O)O,-2.5%,
Oc1ccccc1Cl,,inactive
CC(c1ccc(O)cc1)c1ccc(O)cc1,,inactive
CN(C)c1ccc(N(C)C)cc1,-3.42%,
